Molecules are shown by their SMILES. Results filed as inconclusive are left out. Active and inactive are the calls of the source. The call rests on the fitted dose curve; in most records, active means well fitted inhibition curve with a large enough effect; inconclusive means small, poorly fitted or top-dose-only effect; inactive means flat fitted curve, though single readings scatter.
On the % scale 0 is the no-effect control and ±100 the full control effect.

Glutathione peroxidase 1 (Homo sapiens), sequence (P07203 whole entry, looked up): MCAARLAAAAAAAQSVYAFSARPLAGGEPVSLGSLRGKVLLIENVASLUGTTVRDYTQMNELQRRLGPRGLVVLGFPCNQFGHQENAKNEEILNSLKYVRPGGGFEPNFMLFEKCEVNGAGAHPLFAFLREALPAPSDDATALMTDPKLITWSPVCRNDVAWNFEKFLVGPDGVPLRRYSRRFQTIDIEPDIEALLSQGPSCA

In this experiment the target is Glutathione peroxidase 1 (Homo sapiens) (UniProt P07203). The experiment in a line: Primary qHTS Assay for Inhibitors of Recombinant Selenoprotein Glutathione Peroxidase 1 (GPX1) (AID 1845191). Further: nearly all actives have a fitted effect of over 65% in size. The conditions noted are these: recombinant GPX1, GR-coupled NADPH fluorescence, 15 min; series mostly up to 27.7 µM; activity, negative = inhibition: at the top concentration. The gist of the method:
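GPX1 10 nM, GR 100 nM, GSH 1 mM, NADPH 0.5 mM, CHP 0.5 mM (final). 30-min cpd preincubation, RT. Ex340/Em450 read t=0, t=15 min.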
On the technique in general: qHTS replaces the single test concentration by a dilution series.
For the compound `CC(C)c1ccc2c(c1)C(O)CC1C(C)(CO)CCCC21C` (stereo not drawn), the “outcome” value was “inactive [at 48.8 µM]”.

On to `C=C1CCC2C(C)(C(=O)O)CCCC2(C)C1CC/C(C)=C\CO` (stereo not drawn), for which the outcome was inactive.

Regarding `COc1cccc(OC)c1-c1cc(C(=O)N[C@@H](CC(C)C)C(=O)O)nn1-c1ccnc2cc(Cl)ccc12`, the “outcome” value is “inactive [at 48.8 µM]”.

On to `O=C(/C=C/c1ccccc1)O[C@@H]1[C@@H](CO)O[C@@](CO)(O[C@H]2O[C@H](CO)[C@@H](O)[C@H](O)[C@H]2O)[C@H]1O`, for which the “activity, negative = inhibition” value is -3.27% (inactive).

Turning to `CCOC(=O)COc1ccc2c(c1)C[C@@H](NC[C@H](O)c1cccc(Cl)c1)CC2`, the “activity, negative = inhibition” value is -8.87% [at 48.8 µM] (inactive).

With `O=C(O)CCc1c(C(=O)O)[nH]c2cc(Cl)cc(Cl)c12`, the “activity, negative = inhibition” value was 3.49% (inactive).

Regarding `CCN=C1N[C@@H]2[C@@H](O)[C@H](O)[C@@H](CO)O[C@@H]2S1`, the “activity, negative = inhibition” value is -6.86% [at 48.8 µM] (inactive).

For `C[C@@H]1O[C@@H](O[C@H]2[C@@H]3C=CO[C@@H](O[C@@H]4O[C@H](CO)[C@@H](O)[C@H](O)[C@H]4O)[C@@H]3[C@@]3(CO)O[C@@H]23)[C@H](OC(=O)/C=C/c2ccc(O)cc2)[C@H](O)[C@H]1O`, the “outcome” value is “inactive [at 15.3 µM]”.

As to `CC(=O)N[C@H](Cc1c[nH]c2ccccc12)C(=O)OCc1cc(C(F)(F)F)cc(C(F)(F)F)c1`, the “outcome” value was “inactive [at 48.8 µM]”.

Consider `CC1(C(=O)O)CCCC2(C)C3CC4C5CC3(CCC12)CC45C` (stereo not drawn), for which the “activity, negative = inhibition” value was -13% [at 48.8 µM] (inactive).

On to `CC(C)[C@@](O)(c1ccc2cc(OC(F)F)c(OC(F)F)cc2c1)c1cn[nH]n1`, for which the “activity, negative = inhibition” value is -6.35% [at 48.8 µM] (inactive).

Turning to `CC(C)C1(O)C=C2C(=O)CC3C(C)(C(=O)O)CCCC3(C)C2CC1` (stereo not drawn), the “activity, negative = inhibition” value was -4.66% (inactive).

For `C=C1[C@H](OC(C)=O)[C@H]2[C@@H](OC(=O)c3ccccc3)[C@@H](C)C[C@]2(O)[C@@H](OC(C)=O)[C@H](C)/C=C/C(C)(C)C(=O)[C@H](OC(C)=O)[C@H]1OC(C)=O`, the “outcome” value is “inactive [at 15.3 µM]”.

For the compound `CC(=O)OC1C(O)C(C)(O)C(/C=C/C(=O)O)C2(C)CCCC(C)(C)C12` (stereo not drawn), the outcome was inactive.

`C/C=C(/C)C(=O)OC1CC(C)(C)CC2C3=CCC4C5(C)CCC(OC6OC(C)C(OC7OC(C(=O)O)C(O)C(OC8OC(CO)C(O)C(O)C8OC8OC(CO)C(O)C(O)C8O)C7O)C(O)C6O)C(C)(C)C5CCC4(C)C3(C)C(OC(=O)/C=C/C=C/C=C/CCC)C(OC(C)=O)C12CO` (stereo not drawn): the “activity, negative = inhibition” value is 4.47% [at 9.52 µM] (inactive).

For `COc1cc([C@H]2OC[C@](O)(Cc3ccc(O[C@@H]4O[C@H](CO)[C@@H](O)[C@H](O)[C@H]4O)c(OC)c3)[C@@H]2CO)ccc1O`, the “activity, negative = inhibition” value is 0.825% (inactive).

In the case of `C[C@@H]1O[C@@H](O[C@@H]2[C@@H](O)[C@H](O[C@H]3[C@H](O[C@H]4CC[C@@]5(C)C(CC[C@]6(C)C5CC=C5[C@@H]7CC(C)(C)CC[C@]7(C(=O)O[C@@H]7O[C@H](CO)[C@@H](O)[C@H](O)[C@H]7O)CC[C@]56C)C4(C)C)O[C@H](C(=O)O)[C@@H](O)[C@@H]3O)OC[C@H]2O)[C@H](O)[C@H](O)[C@H]1O` (stereo partly drawn), the “outcome” value was “inactive [at 15.3 µM]”.

Consider `CC(C)=CC[C@H]1O[C@]2(O)C([C@H]3CCC4[C@@]5(C)CC[C@H](O[C@@H]6O[C@H](CO)[C@H](O)[C@H](O[C@@H]7O[C@H](CO)[C@@H](O)[C@H](O)[C@H]7O)[C@H]6O[C@@H]6O[C@@H](C)[C@H](O)[C@@H](O)[C@H]6O)C(C)(C)C5CC[C@@]4(C)[C@]3(C)[C@H]2O)[C@@]1(C)O` (stereo partly drawn), for which the “outcome” value was “inactive [at 15.3 µM]”.

With `O=C(O)c1ccnc2cc(C(OCC3CCC(F)(F)CC3)c3ccccc3Cl)[nH]c12` (stereo not drawn), the “activity, negative = inhibition” value was -17.4% [at 48.8 µM] (inactive).

As for `C=C(C)[C@@H]1CC[C@]2(C(=O)O)CC[C@]3(C)[C@H](CCC4[C@@]5(C)CCC(=O)C(C)(C)C5C(O)C[C@]43C)C12` (stereo partly drawn), the outcome was inactive.

Regarding `CC1(C)C[C@H]2C=C(C=O)[C@]3(C(=O)O)C[C@]3(C)[C@H]2C1`, the “activity, negative = inhibition” value is -9.14% [at 48.8 µM] (inactive).

Consider `CC(=O)O[C@@H](C[C@@H]1C=C(C)C(=O)O1)[C@H](C)[C@H]1CCC2[C@@]3(C)CC[C@H](O[C@@H]4O[C@H](CO)[C@@H](O)[C@H](O)[C@H]4O[C@@H]4O[C@@H](C)[C@H](O)[C@@H](O)[C@H]4O)C(C)(C)C3CC[C@@]2(C)[C@@]12COC(=O)C2` (stereo partly drawn), for which the “activity, negative = inhibition” value is -2.72% [at 15.3 µM] (inactive).

Regarding `C=C1CC[C@@H]2[C@@](C)(CO[C@@H]3O[C@H](CO)[C@@H](O)[C@H](O)[C@H]3O)[C@H](O)CC[C@@]2(C)[C@@H]1CC/C(C)=C/CO[C@@H]1O[C@H](CO)[C@@H](O)[C@H](O)[C@H]1O`, the “activity, negative = inhibition” value was 2.7% [at 15.3 µM] (inactive).

In the case of `COC(=O)C1=COC(O[C@@H]2O[C@H](COC(=O)/C=C/c3ccc(O)cc3)[C@@H](O)[C@H](O)[C@H]2O)C2C(CO)=CCC12` (stereo partly drawn), the “activity, negative = inhibition” value is -15% (inactive).

`C[C@@H]1O[C@@H](O[C@H]2[C@H](Oc3cc(O)c(C(=O)CCc4ccc(O)cc4)c(O)c3)O[C@H](CO)[C@@H](O)[C@@H]2O)[C@H](O)[C@H](O)[C@H]1O`: the “activity, negative = inhibition” value is -8.74% [at 48.8 µM] (inactive).

As for `CC(=O)OC1(C)CC(O)C2(O)C=COC(OC3OC(CO)C(O)C(O)C3O)C12` (stereo not drawn), the outcome was inactive.

For the compound `Cc1cn2cc(CC(=O)N3CCC4(CC3)CN(Cc3ccc(-n5nccn5)cc3Cl)C4)nc2s1`, the “activity, negative = inhibition” value is 2.1% [at 48.8 µM] (inactive).

Take `C[C@@H]1CC[C@]2(C(=O)O)CC[C@]3(C)C(=CCC4[C@@]5(C)C[C@@H](O)[C@@H](O)C(C)(C)C5CC[C@]43C)C2[C@]1(C)O` (stereo partly drawn): the “activity, negative = inhibition” value was -16.6% (inactive).

Turning to `CC1(C)CC(NC(=O)C(=O)Nc2ccc(Cl)cc2)CC(C)(C)N1`, the “outcome” value is “inactive [at 48.8 µM]”.

Consider `CCC(C)/C=C(C)/C=C/C(=O)C1CCC(O)C(C)(O)C1=O` (stereo not drawn), for which the “activity, negative = inhibition” value was -6.11% [at 48.8 µM] (inactive).

`COC(=O)C1=COC(OC2OC(CO)C(O)C(O)C2O)C2C(COC(=O)/C=C/c3ccc(O)c(O)c3)C(O)C(O)C12` (stereo not drawn): the “outcome” value is “inactive [at 15.3 µM]”.

Turning to `CC1(C)O[C@H]2CC(=O)OC[C@@]23C1=C(O)C(=O)[C@]1(C)C3CC[C@@]2(C)[C@H](c3ccoc3)OC(=O)[C@H]3O[C@]321` (stereo partly drawn), the outcome was inactive.

As for `Cc1nc2ccccc2c(-c2ccc3c4c(ccnc24)CCO3)c1[C@H](OC(C)(C)C)C(=O)O`, the “activity, negative = inhibition” value is -15.9% [at 48.8 µM] (inactive).

Turning to `C=C1CC[C@@]2(OC1)O[C@H]1CC3C4CC=C5C[C@@H](O[C@@H]6O[C@@H](C)[C@H](O)[C@@H](O)[C@H]6O)C[C@@H](O[C@@H]6O[C@H](C)[C@H](O)[C@H](O)[C@H]6O[C@@H]6O[C@@H](C)[C@H](O)[C@@H](O)[C@H]6O)[C@]5(C)C4CC[C@]3(C)[C@H]1[C@@H]2C` (stereo partly drawn), the “outcome” value was “inactive [at 15.3 µM]”.

With `CC1(C)CC2C3=CCC4[C@@]5(C)CC[C@H](OC6OCC(O)C(OC7OC(CO)C(O)C(O)C7O)C6O)C(C)(C)C5CC[C@@]4(C)[C@]3(C)C[C@H](O)[C@@]2(CO)[C@H](OC(=O)c2ccccc2)C1` (stereo partly drawn), the “activity, negative = inhibition” value is -19.6% [at 15.3 µM] (inactive).

As to `O=C(O)c1ccncc1Nc1nn(CCN2CCC(F)(F)CC2)c2ccc(F)cc12`, the “activity, negative = inhibition” value was -15.2% [at 48.8 µM] (inactive).

For the compound `COc1cc(C)c(C(=O)NC2C(C)OC(OC3CCC(C)C4C3C=C(C)C3/C(C)=C\CC/C(C)=C/C5(C)C=C(C(=O)O)C(C)CC56OC(=O)/C(=C(\O)C34C)C6=O)C(O)C2(C)O)c(O)c1` (stereo not drawn), the “outcome” value was “inactive [at 15.3 µM]”.

For the compound `C/C=C(/C)C(=O)OC1C2OC2C2(CO2)C2C3OC(=O)C(C)C3CCC12C` (stereo not drawn), the “activity, negative = inhibition” value is -0.563% (inactive).

Values taken from PubChem BioAssay (NCATS).
